Reference: PubChem BioAssay (NCI)
This is part of a sample that, as a whole, favours compounds with a hit. Of some 83,000 tested, about 20% had one in any assay.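 Compound tested at a single concentration for 48 hours in 96-well plates; a percent growth value below 10 was scored as active.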 Active and inactive are the calls of the source.

Assays:
Experiment in all cases: NCI-60 one-dose screen, 48 h (100 = growth as untreated, 0 = no growth, -100 = all killed)
Details in all cases: 10 µM unless noted
[1] = system: SK-MEL-2 melanoma
[2] = system: EKVX NSCLC
[3] = system: SN12C renal
[4] = system: UO-31 renal
[5] = system: TK-10 renal
[6] = system: ACHN renal
[7] = system: CAKI-1 renal
[8] = system: A498 renal
[9] = system: CCRF-CEM leukemia
[10] = system: MOLT-4 leukemia

Measured: growth

Cn1cc(Nc2nccc(-c3ccc(N4CCCC4)c(C#N)c3)n2)cn1
active: [1] 3.95%
inactive: [2] 57% | [3] 44.9% | [4] 31.9% | [5] 40.7% | [6] 26.7% | [7] 16.7% | [8] 48% | [9] 34% | [10] 17.2%

COc1ccc(Cn2cnc3cc(C(=O)Nc4cccc5ccccc45)ccc32)c(OC)c1
active: [3] 7.29% [30 µM] | [8] -13.9% [30 µM] | [10] 6.04% [30 µM]
inactive: [1] 44.4% [30 µM] | [2] 37.9% [30 µM] | [4] 29.8% [30 µM] | [5] 76.8% [30 µM] | [6] 23.8% [30 µM] | [7] 18% [30 µM] | [9] 12.6% [30 µM]

CC(C)n1nc(C#Cc2cccc(NC(=O)c3cccc(C(F)(F)F)c3)c2)c2c(N)ncnc21
active: [1] -65.2% | [2] 1.52% | [3] -8.6% | [4] -51.4% | [5] -56.8% | [6] -31.9% | [7] -40.9% | [8] -80.6% | [10] 2.57%
inactive: [9] 11.8%

OC(c1cccc(OCc2ccccc2)c1)c1nnc(-c2ccccc2)o1 (stereo not drawn)
inactive: [1] 100% | [2] 77.3% | [3] 92.8% | [4] 68.1% | [5] 143% | [6] 92.6% | [7] 95.2% | [8] 102% | [9] 75.7% | [10] 105%

CN(CCCCCCCCNc1ccnc2ccccc12)Cc1ccc(-c2ccc(-c3ccc(C#N)cc3)s2)cc1
inactive: [8] 50.2%
active: [1] -63.9% | [2] -14.3% | [3] -78% | [4] -92.4% | [5] -50.1% | [6] -93.6% | [7] -86.5% | [9] -11.3% | [10] -32.9%

CC(=O)OCCc1ccccc1
inactive: [1] 99.6% | [2] 96.2% | [3] 95% | [4] 97.8% | [5] 106% | [6] 100% | [7] 77.1% | [8] 95.5% | [9] 105% | [10] 91.9%

CCN(CC)CCOc1ccc(/C(=C(\C)c2ccc(F)c(OC)c2)c2ccc(Cl)cc2)cc1
active: [4] 7.48% | [10] -1.16%
inactive: [1] 67.7% | [2] 56.4% | [3] 38% | [5] 49.5% | [6] 25.8% | [7] 17.1% | [8] 48.1% | [9] 13.9%

C=CCO[C@H]1CO[C@H]2[C@@H]1OC[C@@H]2Oc1ccc(Nc2ccnc(Nc3ccc(O[C@H]4CO[C@H]5[C@@H]4OC[C@@H]5OCC=C)c(Cl)c3)n2)cc1Cl
active: [2] -71% | [3] -95.5% | [4] -91.3% | [5] -54.4% | [7] -7.16% | [9] -9.75% | [10] -39.3%
inactive: [1] 104% | [6] 14.5% | [8] 95.6%

C=C(C)[C@@H]1CC[C@@]2(C(=O)O)CC[C@]3(C)C(CCC4[C@@]5(C)CCC(OS(=O)(=O)c6ccccc6)C(C)(C)C5CC[C@]43C)C12 (stereo partly drawn)
inactive: [1] 70.3% | [2] 25.4% | [3] 62.2% | [4] 48.5% | [5] 59.8% | [6] 49.7% | [8] 84.2% | [9] 62.4% | [10] 51.7%
active: [7] -15.5%

COc1ccc(/C(C)=C(\c2ccc(Cl)cc2)c2ccc(OCCN(C)C)cc2)cc1F
inactive: [1] 105% | [2] 81.6% | [3] 70.6% | [4] 54.7% | [5] 59.1% | [6] 92% | [7] 56.2% | [8] 98.5% | [9] 40.2% | [10] 39.5%

c1ccc2[nH]c(SSc3nc4ncncc4[nH]3)nc2c1
active: [7] -46.4%
inactive: [1] 57.2% | [2] 67.5% | [3] 42.3% | [4] 31.6% | [5] 30% | [6] 32.2% | [8] 61.7% | [9] 24.7% | [10] 26%

C/C(Cc1ccc(Cl)cc1)=C(/c1ccc(Cl)cc1)c1ccc(OCCN(C)C)cc1
inactive: [1] 109% | [2] 81.8% | [3] 47.9% | [4] 65% | [5] 82.9% | [6] 82.8% | [7] 54.6% | [8] 80.8% | [9] 39.5% | [10] 31.7%

O=C(Oc1ccc([N+](=O)[O-])cc1)c1ccc(CBr)cc1
inactive: [1] 101% | [2] 103% | [3] 89.9% | [4] 83.3% | [5] 99.3% | [6] 95.2% | [7] 86.2% | [8] 86.5% | [9] 68.7% | [10] 82.7%

Cc1ccc(/C(=N\N=C(N)N)c2ccccc2)cc1
inactive: [1] 71.3% | [2] 34.3% | [3] 26.9% | [4] 24.8% | [5] 42.2% | [6] 20.4% | [7] 41.2% | [8] 20.1% | [9] 14% | [10] 13.3%

Cc1ccc(-n2nnc(C3=NCCc4c3[nH]c3ccc(Cl)cc43)c2C)cc1
inactive: [1] 62.6% | [2] 70.8% | [3] 81.6% | [4] 57.8% | [5] 78.9% | [6] 57.2% | [7] 56.1% | [8] 66.5% | [9] 27.8% | [10] 49.6%

CCOc1cc(N)ccc1C(=O)NCCCN(CC)CC
inactive: [1] 102% | [2] 106% | [3] 98.5% | [4] 75.8% | [5] 108% | [6] 94.6% | [7] 95.2% | [8] 66.5% | [10] 26.3%
active: [9] -13.6%

COc1ccc(OC)c(/C=C2\COc3ccc(O)cc3C2=O)c1
inactive: [1] 100% | [2] 103% | [3] 84.1% | [4] 86.6% | [5] 97% | [6] 78.9% | [7] 95.7% | [8] 100% | [10] 64.9%
active: [9] 5.83%

COc1cccc(-c2cnco2)c1OCc1c(C)c(COc2c(OC)cccc2-c2cnco2)c(C)c(COc2c(OC)cccc2-c2cnco2)c1C
inactive: [1] 60.9% | [2] 52.8% | [3] 51.4% | [4] 30.8% | [5] 28.1% | [6] 29.6% | [7] 88.7% | [9] 94.5% | [10] 91.2%
active: [8] -13.6%

Cc1c2c(cn1Cc1ccccc1)CCc1cn(C)nc1-2
inactive: [1] 114% | [2] 73.2% | [3] 87% | [4] 68.6% | [5] 107% | [6] 80.3% | [7] 58.8% | [8] 97.5% | [9] 74.4% | [10] 69.7%

O=C1/C(=C/c2ccccc2[N+](=O)[O-])COc2ccc(O)c(O)c21
inactive: [8] 77.4%
active: [1] 3.35% | [2] 7.9% | [3] -29.1% | [4] -67.8% | [5] 3.34% | [6] 3.22% | [7] 6.79% | [9] -2.4% | [10] -8.56%

C=C1c2c(C)nn(-c3ccc(S(N)(=O)=O)cc3)c2N(C)C23CC1C1(C)c4c(C)nn(-c5ccc(S(N)(=O)=O)cc5)c4N(C)C(C)(CC12)C3 (stereo not drawn)
inactive: [1] 44.7% | [2] 29.6% | [3] 32.4% | [4] 25.5% | [5] 46.6% | [6] 14.1% | [7] 40.7% | [8] 75.3% | [9] 18.7%

CCCn1nc(-c2ccccc2)c2c(-c3ccccc3)onc2c1=O
inactive: [1] 57.8% | [2] 78.9% | [3] 82.1% | [4] 68.8% | [5] 106% | [6] 94.1% | [7] 85.9% | [8] 68.9% | [9] 68.7%

O=C1c2cccc3c(-c4ccc(-c5nc6c7ccccc7c7ccccc7c6[nH]5)cc4)ccc(c23)C(=O)N1CCN1CCNCC1
inactive: [1] 105% | [2] 97% | [3] 93.4% | [4] 94.2% | [5] 104% | [6] 71.7% | [7] 91.4% | [8] 107% | [9] 37.5% | [10] 53.4%

O=[N+]([O-])c1ccc2[nH]cc(-c3c4ccsc4cc4[nH]c5ccc([N+](=O)[O-])cc5c34)c2c1
inactive: [2] 29% | [3] 21.7% | [4] 22.9% | [5] 30.9% | [6] 24.5% | [7] 26.2%
active: [1] 2.1% | [8] -16.6% | [9] 7.42% | [10] 5.22%

O=C(CCc1nc(-c2cccc(Cl)c2)no1)Nc1ccccn1
inactive: [1] 105% | [2] 92.6% | [3] 94.9% | [4] 88.1% | [5] 111% | [6] 101% | [7] 89.4% | [8] 92.5% | [9] 95% | [10] 96.8%

CC1(C)N=C(N)N=C(N)N1c1cccc(CN)c1
inactive: [1] 99.8% | [2] 83.9% | [3] 91.3% | [4] 66.8% | [5] 101% | [6] 100% | [7] 89.2% | [8] 98% | [9] 96.5% | [10] 95.1%

CN(C)c1cnccn1
inactive: [1] 85.4% | [2] 104% | [3] 88.6% | [4] 84.2% | [5] 145% | [6] 87.1% | [7] 95.6% | [8] 95.7% | [9] 60.6% | [10] 93.7%
